Reference: ChEMBL document CHEMBL1961873, “Compounds: GSK PKIS; Assays: Nanosyn kinase panel” (2012)

Legend:
[1] = target: Protein kinase C gamma type (Homo sapiens) (UniProt P05129); conditions: at 1 µM;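 further: each value is an averaged percent inhibition of the enzyme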
[2] = target: T1, Protein kinase C iota type (Homo sapiens) (UniProt P41743); conditions: at 0.1 µM
T1 sequence (whole entry): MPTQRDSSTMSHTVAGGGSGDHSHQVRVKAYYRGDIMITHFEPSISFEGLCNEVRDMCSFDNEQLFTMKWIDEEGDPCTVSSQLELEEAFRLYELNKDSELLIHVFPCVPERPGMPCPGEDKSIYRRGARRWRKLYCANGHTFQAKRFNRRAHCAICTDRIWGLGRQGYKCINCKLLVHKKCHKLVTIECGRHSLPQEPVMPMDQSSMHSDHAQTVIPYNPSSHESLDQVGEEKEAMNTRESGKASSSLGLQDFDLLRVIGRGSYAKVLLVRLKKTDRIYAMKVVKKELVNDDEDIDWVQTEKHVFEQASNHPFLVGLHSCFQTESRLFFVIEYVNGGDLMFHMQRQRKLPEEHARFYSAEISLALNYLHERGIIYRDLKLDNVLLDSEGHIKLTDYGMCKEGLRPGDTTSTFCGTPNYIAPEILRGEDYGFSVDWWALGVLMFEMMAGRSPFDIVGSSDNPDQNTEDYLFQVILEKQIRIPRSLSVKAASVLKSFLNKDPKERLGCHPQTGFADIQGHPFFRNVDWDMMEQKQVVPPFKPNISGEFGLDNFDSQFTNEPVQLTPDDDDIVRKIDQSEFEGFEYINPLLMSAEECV

[3] = target: T1, Protein kinase C iota type (Homo sapiens); conditions: at 1 µM
[4] = target: Protein kinase C theta type (Homo sapiens) (UniProt Q04759); conditions: at 0.1 µM
Sequence of Protein kinase C theta type (Homo sapiens) (Q04759 whole entry, looked up): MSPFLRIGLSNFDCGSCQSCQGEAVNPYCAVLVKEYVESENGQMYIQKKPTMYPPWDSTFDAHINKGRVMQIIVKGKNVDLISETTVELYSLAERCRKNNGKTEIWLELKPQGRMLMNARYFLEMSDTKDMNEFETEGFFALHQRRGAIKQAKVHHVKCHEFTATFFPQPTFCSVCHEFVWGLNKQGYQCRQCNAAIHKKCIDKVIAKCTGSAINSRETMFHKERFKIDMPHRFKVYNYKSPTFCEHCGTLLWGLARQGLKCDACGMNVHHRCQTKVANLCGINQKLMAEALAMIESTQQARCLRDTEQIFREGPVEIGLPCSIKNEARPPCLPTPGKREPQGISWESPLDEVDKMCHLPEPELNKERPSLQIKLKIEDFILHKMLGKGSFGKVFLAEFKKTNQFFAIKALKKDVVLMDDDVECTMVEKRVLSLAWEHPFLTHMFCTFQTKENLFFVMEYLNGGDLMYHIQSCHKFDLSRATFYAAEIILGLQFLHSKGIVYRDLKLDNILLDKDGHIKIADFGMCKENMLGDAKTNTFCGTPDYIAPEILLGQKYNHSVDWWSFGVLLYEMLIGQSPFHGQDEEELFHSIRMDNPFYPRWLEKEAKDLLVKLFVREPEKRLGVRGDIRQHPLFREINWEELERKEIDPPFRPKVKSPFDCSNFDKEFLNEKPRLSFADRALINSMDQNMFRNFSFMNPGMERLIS

[5] = target: Protein kinase C theta type (Homo sapiens) (UniProt Q04759); conditions: at 1 µM
[6] = target: Protein kinase C beta type (Homo sapiens) (UniProt P05771); conditions: at 0.1 µM
Sequence of Protein kinase C beta type (Homo sapiens) (P05771 2-671 limits assumed): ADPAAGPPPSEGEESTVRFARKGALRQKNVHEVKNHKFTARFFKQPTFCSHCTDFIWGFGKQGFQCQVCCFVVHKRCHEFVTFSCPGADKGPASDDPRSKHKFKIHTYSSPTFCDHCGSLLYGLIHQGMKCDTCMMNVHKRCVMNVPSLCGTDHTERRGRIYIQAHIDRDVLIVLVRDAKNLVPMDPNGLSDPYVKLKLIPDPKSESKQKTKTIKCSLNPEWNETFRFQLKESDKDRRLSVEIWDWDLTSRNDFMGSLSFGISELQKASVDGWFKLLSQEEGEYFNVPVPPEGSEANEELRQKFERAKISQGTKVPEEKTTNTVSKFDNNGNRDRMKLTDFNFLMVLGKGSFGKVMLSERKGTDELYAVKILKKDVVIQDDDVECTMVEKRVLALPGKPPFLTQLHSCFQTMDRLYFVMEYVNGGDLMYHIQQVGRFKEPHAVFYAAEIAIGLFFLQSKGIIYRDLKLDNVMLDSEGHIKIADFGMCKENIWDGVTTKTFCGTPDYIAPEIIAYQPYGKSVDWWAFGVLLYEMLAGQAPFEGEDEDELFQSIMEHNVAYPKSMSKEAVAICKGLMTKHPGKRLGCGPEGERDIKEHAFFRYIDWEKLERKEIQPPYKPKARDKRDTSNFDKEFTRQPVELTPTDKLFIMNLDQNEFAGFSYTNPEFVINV

[7] = target: Protein kinase C beta type (Homo sapiens) (UniProt P05771); conditions: at 1 µM
[8] = target: T2, Serine/threonine-protein kinase D1 (Homo sapiens) (UniProt Q15139); conditions: at 0.1 µM
T2 sequence (whole entry): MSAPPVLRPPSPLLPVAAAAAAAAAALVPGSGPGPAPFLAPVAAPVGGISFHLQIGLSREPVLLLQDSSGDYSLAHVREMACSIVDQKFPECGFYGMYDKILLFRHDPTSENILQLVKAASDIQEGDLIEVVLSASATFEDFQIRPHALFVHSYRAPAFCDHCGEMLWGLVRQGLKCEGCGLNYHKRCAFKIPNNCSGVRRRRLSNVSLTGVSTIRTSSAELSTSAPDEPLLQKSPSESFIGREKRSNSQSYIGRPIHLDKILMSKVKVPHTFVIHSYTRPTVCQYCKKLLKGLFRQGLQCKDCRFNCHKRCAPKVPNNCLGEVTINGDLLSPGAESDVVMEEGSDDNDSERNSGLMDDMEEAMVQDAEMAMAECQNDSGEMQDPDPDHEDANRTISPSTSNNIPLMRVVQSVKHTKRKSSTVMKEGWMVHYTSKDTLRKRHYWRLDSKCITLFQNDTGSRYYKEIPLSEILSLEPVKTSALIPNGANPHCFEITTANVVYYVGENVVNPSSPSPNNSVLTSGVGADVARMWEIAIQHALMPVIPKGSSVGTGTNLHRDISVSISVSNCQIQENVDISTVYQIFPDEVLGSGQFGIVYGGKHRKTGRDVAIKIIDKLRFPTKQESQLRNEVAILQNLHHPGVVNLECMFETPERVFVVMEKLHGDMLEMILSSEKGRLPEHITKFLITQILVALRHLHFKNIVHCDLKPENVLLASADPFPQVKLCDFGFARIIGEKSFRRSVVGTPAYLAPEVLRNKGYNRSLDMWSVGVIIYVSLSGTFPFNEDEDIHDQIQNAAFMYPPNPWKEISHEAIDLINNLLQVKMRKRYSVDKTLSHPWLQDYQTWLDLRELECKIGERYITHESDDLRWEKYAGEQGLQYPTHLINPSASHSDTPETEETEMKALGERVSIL

[9] = target: T2, Serine/threonine-protein kinase D1 (Homo sapiens); conditions: at 1 µM
[10] = target: T3, Serine/threonine-protein kinase D2 (Homo sapiens) (UniProt Q9BZL6); conditions: at 0.1 µM
T3 sequence (whole entry): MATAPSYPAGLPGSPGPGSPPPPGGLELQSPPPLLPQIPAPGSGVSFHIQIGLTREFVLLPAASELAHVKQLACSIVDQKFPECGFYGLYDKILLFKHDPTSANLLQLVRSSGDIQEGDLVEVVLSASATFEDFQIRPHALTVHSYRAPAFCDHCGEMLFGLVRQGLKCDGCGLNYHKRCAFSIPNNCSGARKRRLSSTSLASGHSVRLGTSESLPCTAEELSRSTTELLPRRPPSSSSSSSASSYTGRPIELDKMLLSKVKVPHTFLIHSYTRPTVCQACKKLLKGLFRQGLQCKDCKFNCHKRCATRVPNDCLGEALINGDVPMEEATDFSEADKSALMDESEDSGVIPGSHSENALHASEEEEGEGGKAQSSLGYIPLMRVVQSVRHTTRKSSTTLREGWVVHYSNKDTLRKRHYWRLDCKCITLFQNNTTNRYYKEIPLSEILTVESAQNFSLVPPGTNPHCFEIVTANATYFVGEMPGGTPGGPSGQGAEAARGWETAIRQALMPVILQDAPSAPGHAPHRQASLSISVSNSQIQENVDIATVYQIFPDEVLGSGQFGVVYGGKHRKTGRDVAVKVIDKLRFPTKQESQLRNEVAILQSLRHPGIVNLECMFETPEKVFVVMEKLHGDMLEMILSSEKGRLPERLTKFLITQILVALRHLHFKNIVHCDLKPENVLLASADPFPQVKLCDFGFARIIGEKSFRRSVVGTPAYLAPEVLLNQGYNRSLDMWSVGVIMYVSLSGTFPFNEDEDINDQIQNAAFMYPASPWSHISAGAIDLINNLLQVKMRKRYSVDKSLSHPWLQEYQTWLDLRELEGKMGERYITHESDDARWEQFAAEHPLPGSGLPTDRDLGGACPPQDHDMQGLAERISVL

[11] = target: T3, Serine/threonine-protein kinase D2 (Homo sapiens); conditions: at 1 µM
[12] = target: T4, Serine/threonine-protein kinase D3 (Homo sapiens) (UniProt O94806); conditions: at 0.1 µM
T4 sequence (whole entry): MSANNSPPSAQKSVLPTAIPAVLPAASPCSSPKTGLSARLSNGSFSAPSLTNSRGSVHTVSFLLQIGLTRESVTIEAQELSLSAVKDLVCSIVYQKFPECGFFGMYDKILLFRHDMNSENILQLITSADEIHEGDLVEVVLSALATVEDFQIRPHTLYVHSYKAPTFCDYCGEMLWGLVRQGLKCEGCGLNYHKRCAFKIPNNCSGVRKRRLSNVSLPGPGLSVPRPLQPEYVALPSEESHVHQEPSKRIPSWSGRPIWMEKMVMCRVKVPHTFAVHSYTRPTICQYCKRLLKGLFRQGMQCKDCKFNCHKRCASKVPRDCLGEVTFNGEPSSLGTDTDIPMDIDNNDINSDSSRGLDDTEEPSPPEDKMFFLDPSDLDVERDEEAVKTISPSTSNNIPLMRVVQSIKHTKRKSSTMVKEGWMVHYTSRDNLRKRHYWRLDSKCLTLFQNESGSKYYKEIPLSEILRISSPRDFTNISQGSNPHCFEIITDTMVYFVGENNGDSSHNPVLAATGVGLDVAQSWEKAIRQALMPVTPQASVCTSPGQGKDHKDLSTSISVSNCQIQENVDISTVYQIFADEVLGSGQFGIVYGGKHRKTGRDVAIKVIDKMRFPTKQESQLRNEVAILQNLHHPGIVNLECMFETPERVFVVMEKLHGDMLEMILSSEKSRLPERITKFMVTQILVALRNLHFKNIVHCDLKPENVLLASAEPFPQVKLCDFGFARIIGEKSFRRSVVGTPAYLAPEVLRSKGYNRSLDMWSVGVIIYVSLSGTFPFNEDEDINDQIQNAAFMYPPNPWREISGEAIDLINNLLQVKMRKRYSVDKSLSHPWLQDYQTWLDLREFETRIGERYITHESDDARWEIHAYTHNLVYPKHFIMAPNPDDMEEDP

[13] = target: T4, Serine/threonine-protein kinase D3 (Homo sapiens); conditions: at 1 µM
[14] = target: T5, cGMP-dependent protein kinase 1 (Homo sapiens) (UniProt Q13976); conditions: at 0.1 µM
T5 sequence (whole entry): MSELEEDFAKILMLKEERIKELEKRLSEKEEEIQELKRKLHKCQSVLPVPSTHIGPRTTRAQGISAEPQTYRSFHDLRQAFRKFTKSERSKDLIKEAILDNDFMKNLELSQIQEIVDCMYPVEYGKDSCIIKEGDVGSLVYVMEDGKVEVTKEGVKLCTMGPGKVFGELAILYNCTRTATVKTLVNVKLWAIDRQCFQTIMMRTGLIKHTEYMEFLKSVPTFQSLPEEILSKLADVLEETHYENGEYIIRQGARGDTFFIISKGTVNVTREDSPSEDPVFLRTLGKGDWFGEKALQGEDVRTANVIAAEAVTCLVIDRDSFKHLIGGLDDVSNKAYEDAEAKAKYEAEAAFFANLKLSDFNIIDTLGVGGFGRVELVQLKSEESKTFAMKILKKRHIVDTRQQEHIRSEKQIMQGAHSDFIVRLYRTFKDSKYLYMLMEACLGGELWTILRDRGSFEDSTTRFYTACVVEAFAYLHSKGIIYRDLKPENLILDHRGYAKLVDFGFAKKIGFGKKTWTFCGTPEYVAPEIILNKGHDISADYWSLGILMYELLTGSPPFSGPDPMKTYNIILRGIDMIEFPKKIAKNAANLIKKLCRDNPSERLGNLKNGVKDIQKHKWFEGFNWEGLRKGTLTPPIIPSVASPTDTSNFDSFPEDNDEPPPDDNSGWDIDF

[15] = target: T5, cGMP-dependent protein kinase 1 (Homo sapiens); conditions: at 1 µM
[16] = target: T6, cGMP-dependent protein kinase 2 (Homo sapiens) (UniProt Q13237); conditions: at 0.1 µM
T6 sequence (whole entry): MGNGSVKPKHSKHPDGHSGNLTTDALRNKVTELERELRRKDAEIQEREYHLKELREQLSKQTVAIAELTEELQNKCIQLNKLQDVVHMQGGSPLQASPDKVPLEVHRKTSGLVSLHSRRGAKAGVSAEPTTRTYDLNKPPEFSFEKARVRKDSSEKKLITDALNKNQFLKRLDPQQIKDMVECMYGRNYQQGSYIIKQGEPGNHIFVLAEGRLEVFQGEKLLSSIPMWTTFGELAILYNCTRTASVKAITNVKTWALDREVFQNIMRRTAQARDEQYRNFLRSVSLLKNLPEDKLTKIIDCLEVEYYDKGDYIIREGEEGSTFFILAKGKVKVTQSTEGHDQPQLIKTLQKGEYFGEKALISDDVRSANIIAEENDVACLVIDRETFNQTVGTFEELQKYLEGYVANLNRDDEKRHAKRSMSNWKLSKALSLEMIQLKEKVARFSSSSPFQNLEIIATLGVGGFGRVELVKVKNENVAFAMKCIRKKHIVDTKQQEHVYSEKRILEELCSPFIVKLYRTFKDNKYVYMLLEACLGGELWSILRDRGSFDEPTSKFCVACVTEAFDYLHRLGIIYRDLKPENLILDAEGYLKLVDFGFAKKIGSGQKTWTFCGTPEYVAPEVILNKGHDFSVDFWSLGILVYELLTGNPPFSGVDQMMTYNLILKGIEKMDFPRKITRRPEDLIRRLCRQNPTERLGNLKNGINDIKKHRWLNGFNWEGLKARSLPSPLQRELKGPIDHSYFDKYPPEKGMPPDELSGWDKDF

[17] = target: T6, cGMP-dependent protein kinase 2 (Homo sapiens); conditions: at 1 µM
[18] = target: T7, cAMP-dependent protein kinase catalytic subunit PRKX (Homo sapiens) (UniProt P51817); conditions: at 0.1 µM
T7 sequence (whole entry): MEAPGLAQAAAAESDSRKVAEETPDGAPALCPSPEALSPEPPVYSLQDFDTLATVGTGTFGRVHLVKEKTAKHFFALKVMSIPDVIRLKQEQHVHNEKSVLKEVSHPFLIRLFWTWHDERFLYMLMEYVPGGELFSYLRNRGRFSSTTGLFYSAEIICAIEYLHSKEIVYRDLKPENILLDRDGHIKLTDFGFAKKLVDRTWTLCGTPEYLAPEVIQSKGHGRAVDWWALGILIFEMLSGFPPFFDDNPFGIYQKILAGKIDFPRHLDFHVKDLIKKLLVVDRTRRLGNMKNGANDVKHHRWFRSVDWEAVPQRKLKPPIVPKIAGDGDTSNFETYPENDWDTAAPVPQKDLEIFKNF

[19] = target: T7, cAMP-dependent protein kinase catalytic subunit PRKX (Homo sapiens); conditions: at 1 µM
[20] = target: Rho-associated protein kinase 1 (Homo sapiens) (UniProt Q13464); conditions: at 0.1 µM;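 further: values are mean percent inhibition of ROCK1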
Sequence of Rho-associated protein kinase 1 (Homo sapiens) (Q13464 2-1354 limits assumed): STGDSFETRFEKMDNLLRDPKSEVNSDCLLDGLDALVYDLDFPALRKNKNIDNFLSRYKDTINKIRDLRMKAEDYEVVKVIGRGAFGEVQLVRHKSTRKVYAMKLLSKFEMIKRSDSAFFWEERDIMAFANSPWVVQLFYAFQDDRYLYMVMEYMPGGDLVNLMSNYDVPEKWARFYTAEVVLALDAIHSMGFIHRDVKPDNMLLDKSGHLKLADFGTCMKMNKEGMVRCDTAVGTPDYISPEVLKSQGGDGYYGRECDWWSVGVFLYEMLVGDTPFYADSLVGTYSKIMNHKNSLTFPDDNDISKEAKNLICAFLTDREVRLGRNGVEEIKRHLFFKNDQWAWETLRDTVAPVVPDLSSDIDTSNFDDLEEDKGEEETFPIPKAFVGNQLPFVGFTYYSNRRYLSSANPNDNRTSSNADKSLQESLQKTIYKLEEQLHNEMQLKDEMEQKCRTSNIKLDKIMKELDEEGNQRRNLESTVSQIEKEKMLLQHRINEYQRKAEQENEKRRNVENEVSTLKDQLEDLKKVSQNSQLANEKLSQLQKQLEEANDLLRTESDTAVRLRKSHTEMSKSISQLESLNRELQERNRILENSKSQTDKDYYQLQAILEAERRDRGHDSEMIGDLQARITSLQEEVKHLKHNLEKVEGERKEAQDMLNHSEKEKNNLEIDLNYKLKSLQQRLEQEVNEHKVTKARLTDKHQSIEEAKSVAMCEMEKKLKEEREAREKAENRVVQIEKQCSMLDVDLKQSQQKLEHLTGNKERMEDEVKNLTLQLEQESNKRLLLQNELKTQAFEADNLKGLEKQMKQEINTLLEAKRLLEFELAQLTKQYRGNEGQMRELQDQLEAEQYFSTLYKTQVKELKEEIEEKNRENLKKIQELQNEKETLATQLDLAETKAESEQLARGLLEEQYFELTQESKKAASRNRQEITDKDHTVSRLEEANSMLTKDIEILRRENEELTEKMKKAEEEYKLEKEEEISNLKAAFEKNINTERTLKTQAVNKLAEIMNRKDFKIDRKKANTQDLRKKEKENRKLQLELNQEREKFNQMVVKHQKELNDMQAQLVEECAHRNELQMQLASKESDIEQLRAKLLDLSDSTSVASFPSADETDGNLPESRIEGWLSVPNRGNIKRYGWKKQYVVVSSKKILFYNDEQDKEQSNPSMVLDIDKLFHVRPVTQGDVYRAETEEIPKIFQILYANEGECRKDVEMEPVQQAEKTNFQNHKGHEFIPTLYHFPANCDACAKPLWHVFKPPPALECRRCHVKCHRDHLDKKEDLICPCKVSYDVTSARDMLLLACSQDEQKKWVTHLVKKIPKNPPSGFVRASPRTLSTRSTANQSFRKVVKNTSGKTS

CCOc1nccc2c1nc(-c1nonc1N)n2CC
inhibition [1]: 0.08% | inhibition [2]: 3.07% | inhibition [3]: 0.84% | inhibition [4]: 2.98% | inhibition [5]: 6.45% | inhibition [6]: 3.06% | inhibition [7]: 5.23% | inhibition [8]: 3.37% | inhibition [9]: 1.82% | inhibition [10]: 1.9% | inhibition [11]: 1.39% | inhibition [12]: 3.3% | inhibition [13]: 2.21% | inhibition [14]: 4.09% | inhibition [15]: 5.91% | inhibition [16]: 8.5% | inhibition [17]: 43.1% | inhibition [18]: 3.1% | inhibition [19]: 2.76% | inhibition [20]: 2.91%

COC(=O)c1ccc2c(c1)C(=Cc1cc(Br)c(O)c(Br)c1)C(=O)N2
inhibition [1]: 0.79% | inhibition [2]: 1.17% | inhibition [3]: 0.96% | inhibition [4]: 1.25% | inhibition [5]: 1.86% | inhibition [6]: 1.12% | inhibition [7]: 1.9% | inhibition [8]: 5.07% | inhibition [9]: 7.26% | inhibition [10]: 4.47% | inhibition [11]: 3.79% | inhibition [12]: 4.47% | inhibition [13]: 5.87% | inhibition [14]: 2.45% | inhibition [15]: 5.8% | inhibition [16]: 1.59% | inhibition [17]: 6.29% | inhibition [18]: 1.47% | inhibition [19]: 1.86% | inhibition [20]: 2.01%

c1ccc(Nc2ncc(-c3ccccc3)o2)cc1
inhibition [1]: 4.48% | inhibition [2]: 1.64% | inhibition [3]: 0.9% | inhibition [4]: 1.93% | inhibition [5]: 2.27% | inhibition [6]: 1.46% | inhibition [7]: 2.63% | inhibition [8]: 4.37% | inhibition [9]: 7.71% | inhibition [10]: 4.47% | inhibition [11]: 8.41% | inhibition [12]: 4.57% | inhibition [13]: 8.93% | inhibition [14]: 5.37% | inhibition [15]: 6.06% | inhibition [16]: 3.62% | inhibition [17]: 5.4% | inhibition [18]: 2.38% | inhibition [19]: 3.33% | inhibition [20]: 1.88%
